The panel holds about 83,000 compounds, 20% with a hit somewhere; the sample as a whole holds those more often.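 Treatment: one concentration, 48 hours, 96-well format. Scoring: percent growth, with anything below 10 considered active.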 Values without a mark were called inactive. The source made the active and inactive calls.

For one assay, the system named is SK-OV-3 ovarian. Kind of assay: NCI-60 one-dose screen, 48 h (100 = growth as untreated, 0 = no growth, -100 = all killed). The following applies: 10 µM unless noted.
With `Nc1cc2nc3ccccc3sc-2cc1=O`, the growth was 90.8%.

In the case of `C#Cc1nc(Nc2cc(C)[nH]n2)c2ccccc2n1`, the growth is 21.1%. `CCOC(=O)c1nc(Nc2cc(C)[nH]n2)c2ccccc2n1`: the growth was 75.8%.

Regarding `O=C(/C=C/c1ccc(Cl)cc1)/C=C/c1cc2ccccc2[nH]c1=O`, the growth is 99.9%. For `CCOC(=O)c1ccc2c(c1)nc(/C=C/c1ccc(Cl)cc1)n2-c1cc(C(C)(C)C)[nH]n1`, the growth is 43.3%. Consider `CC(=O)OCC(=O)C1CCC=CC1OC(C)=O` (stereo not drawn), for which the growth was 87.9%. The same measure, in the same setting: under `CC1(C)OCC2OC3(C(=O)O)OC(C)(C)OC3C2O1` (stereo not drawn) stands 101%; under `COc1ccc(C(=O)c2sc3nc(-c4ccccc4OC)ccc3c2N)cc1OC`, 107%.

Turning to `COc1ccc(C(=O)c2sc3nc4c(cc3c2N)CCCC4)cc1OC`, the growth was 71.6%. For the compound `Cc1ccc2c(NCCCN(C)C)c3c(C)nn(C)c3nc2c1`, the growth was 39.2%.

Regarding `Cc1ccc(NC(=O)c2sc3nc4c(cc3c2N)C(=O)CCC4)cc1C`, the growth was 4.9% (active).

As for `COc1c(C2CC(=O)Nc3c2cnn3Cc2ccco2)cc2c(c1OC)OCO2` (stereo not drawn), the growth is -9.03% (active). On to `Cc1ccn2c(-c3csc(Nc4cccc(O)c4)n3)c(C)nc2c1`, for which the growth is -25.2% (active).

As for `NC(CC(=O)O)C(=O)OCc1ccccc1` (stereo not drawn), the growth was 82.9%.

Consider `O=C1Nc2ccc(Br)cc2C12CC(c1ccccc1)=NN2` (stereo not drawn), for which the growth is 48.4%.

For `Cc1cc(Nc2nc(N3CCNCC3)nc3ccccc23)n[nH]1`, the growth was 27%. `CCc1ccccc1NC(=O)c1sc2nc3c(cc2c1N)C(=O)CCC3`: the growth was 6.9% (active). Still for that read-out and setting: the same measure for `CCOC(=O)N1CCN(c2nc(Nc3cc(C)[nH]n3)c3ccccc3n2)CC1`: 47.8%; for `CN1CCCCC1CCN1c2ccccc2Sc2ccc(Cl)cc21` (stereo not drawn): 59.1%. `COc1c(Cl)cc(Cl)cc1Cl`: the growth was 107%. Regarding `Cc1cc(Nc2nc(N3CCOCC3)nc3ccccc23)n[nH]1`, the growth was 20.5%. In the case of `COc1cc(-c2cc(-c3nc4ccc(Cl)cc4[nH]3)[nH]n2)cc(OC)c1OC`, the growth was 61.7%. Regarding `Cc1noc(C)c1-c1cc(O)cc(C(O)c2ccccc2)c1` (stereo not drawn), the growth was 43.7%. The same measure, in the same setting: under `COc1ccc(-c2nc(Nc3cc(C)[nH]n3)c3ccccc3n2)cc1` stands 53.1%; under `Cc1cc(Nc2nc(-c3cccnc3)nc3ccccc23)n[nH]1`, 21.9%; under `CC#Cc1nc2ccccc2c(=O)[nH]1`, 112%. With `O=C(Nc1ccc(F)cc1)Nc1ccc(CCO)cc1`, the growth is 113%.

`CCCCNC(=O)NS(=O)(=O)c1ccc(N2N=C(c3cc(C)ccc3C)CC2c2cc(OC)c(OC)c(OC)c2)cc1` (stereo not drawn): the growth is 68%.

On to `COc1cc(C2C(C(=O)c3cccs3)=C(O)C(=O)N2CCN2CCOCC2)cc(OC)c1OC` (stereo not drawn), for which the growth is 109%.

On to `NCc1cn2cc(Cl)sc2n1`, for which the growth is 103%. Still for that read-out and setting: the same measure for `CCCCCCCCCCCCN1CCCC(C)C1` (stereo not drawn): 88.3%. Same read-out and setting: under `O=c1c2cccc3c(Nc4ccccn4)ccc(c32)c2nc3ccccc3n12` stands 89.1%. On the same count and under the same terms, under `Cc1ccc(S(=O)(=O)N(CCc2ccc(Cl)cc2)S(=O)(=O)c2ccc(C)cc2)cc1` stands 85.2%.

As to `O=C(N/N=C/c1ccc(O)cc1O)c1cccnc1`, the growth was 46.8%. In the case of `CNC(=S)N/N=C/CSC/C=N/NC(=S)NC`, the growth is 80.5%. Consider `COc1ccc(-c2c(C)noc2-c2ccc(O)cc2O)cc1`, for which the growth was 94.1%.

A further assay relates to IGROV1 ovarian. The description is as above. The settings on record: 10 µM unless noted.
For the compound `Nc1cc2nc3ccccc3sc-2cc1=O`, the growth was 54.7%. As for `C#Cc1nc(Nc2cc(C)[nH]n2)c2ccccc2n1`, the growth is -62.7% (active). Take `CCOC(=O)c1nc(Nc2cc(C)[nH]n2)c2ccccc2n1`: the growth is 76.2%. Turning to `O=C(/C=C/c1ccc(Cl)cc1)/C=C/c1cc2ccccc2[nH]c1=O`, the growth is 78.8%. For `CCOC(=O)c1ccc2c(c1)nc(/C=C/c1ccc(Cl)cc1)n2-c1cc(C(C)(C)C)[nH]n1`, the growth was 15.4%. As to `CC(=O)OCC(=O)C1CCC=CC1OC(C)=O` (stereo not drawn), the growth was 102%. Same read-out and setting: the same measure for `CC1(C)OCC2OC3(C(=O)O)OC(C)(C)OC3C2O1` (stereo not drawn): 106%; for `COc1ccc(C(=O)c2sc3nc(-c4ccccc4OC)ccc3c2N)cc1OC`: 57.5%.

For `COc1ccc(C(=O)c2sc3nc4c(cc3c2N)CCCC4)cc1OC`, the growth is 35.9%.

Take `Cc1ccc2c(NCCCN(C)C)c3c(C)nn(C)c3nc2c1`: the growth was 29.2%. Consider `Cc1ccc(NC(=O)c2sc3nc4c(cc3c2N)C(=O)CCC4)cc1C`, for which the growth was 23.9%. In the case of `COc1c(C2CC(=O)Nc3c2cnn3Cc2ccco2)cc2c(c1OC)OCO2` (stereo not drawn), the growth was 52.8%. Consider `Cc1ccn2c(-c3csc(Nc4cccc(O)c4)n3)c(C)nc2c1`, for which the growth was 14.1%. For the compound `NC(CC(=O)O)C(=O)OCc1ccccc1` (stereo not drawn), the growth was 105%.

For the compound `O=C1Nc2ccc(Br)cc2C12CC(c1ccccc1)=NN2` (stereo not drawn), the growth is 52.6%. For the compound `Cc1cc(Nc2nc(N3CCNCC3)nc3ccccc23)n[nH]1`, the growth was 85.1%. For the compound `CCc1ccccc1NC(=O)c1sc2nc3c(cc2c1N)C(=O)CCC3`, the growth was 33.3%. For the compound `CCOC(=O)N1CCN(c2nc(Nc3cc(C)[nH]n3)c3ccccc3n2)CC1`, the growth is 35.6%.

As to `CN1CCCCC1CCN1c2ccccc2Sc2ccc(Cl)cc21` (stereo not drawn), the growth was 45.5%. As to `COc1c(Cl)cc(Cl)cc1Cl`, the growth was 97.4%. For `Cc1cc(Nc2nc(N3CCOCC3)nc3ccccc23)n[nH]1`, the growth is 30.9%. On the same count and under the same terms, under `COc1ccc(C2CC(=O)Nc3c2c(C)nn3-c2nc3ccccc3[nH]2)cc1` (stereo not drawn) stands 12.6%; under `COc1cc(-c2cc(-c3nc4ccc(Cl)cc4[nH]3)[nH]n2)cc(OC)c1OC`, 44.3%; under `Cc1noc(C)c1-c1cc(O)cc(C(O)c2ccccc2)c1` (stereo not drawn), 46%. Still for that read-out and setting: under `COc1ccc(-c2nc(Nc3cc(C)[nH]n3)c3ccccc3n2)cc1` stands 1.47% (active); under `Cc1cc(Nc2nc(-c3cccnc3)nc3ccccc23)n[nH]1`, 28.9%; under `CC#Cc1nc2ccccc2c(=O)[nH]1`, 14%. For the compound `O=C(Nc1ccc(F)cc1)Nc1ccc(CCO)cc1`, the growth is 99.9%. For `CCCCNC(=O)NS(=O)(=O)c1ccc(N2N=C(c3cc(C)ccc3C)CC2c2cc(OC)c(OC)c(OC)c2)cc1` (stereo not drawn), the growth is 41.4%. In the case of `COc1cc(C2C(C(=O)c3cccs3)=C(O)C(=O)N2CCN2CCOCC2)cc(OC)c1OC` (stereo not drawn), the growth is 100%. `NCc1cn2cc(Cl)sc2n1`: the growth is 109%.

On to `CCCCCCCCCCCCN1CCCC(C)C1` (stereo not drawn), for which the growth was 82.4%.

As for `O=c1c2cccc3c(Nc4ccccn4)ccc(c32)c2nc3ccccc3n12`, the growth is 56.6%. Still for that read-out and setting: the same measure for `Cc1ccc(S(=O)(=O)N(CCc2ccc(Cl)cc2)S(=O)(=O)c2ccc(C)cc2)cc1`: 89.1%; for `O=C(N/N=C/c1ccc(O)cc1O)c1cccnc1`: 44.3%; for `CNC(=S)N/N=C/CSC/C=N/NC(=S)NC`: 9.24% (active). With `COc1ccc(-c2c(C)noc2-c2ccc(O)cc2O)cc1`, the growth was 87%.

For the origin of these results see PubChem BioAssay (NCI).
